Assay outcomes (PubChem BioAssay)
This is a sample that favours compounds with a hit; in the whole collection about 11% have one here.
ALDH1A1 block: blocks purified human ALDH1A1 activity; P00352; Purified ALDH1A1, NADH fluorescence, propionaldehyde substrate; Potency, µM (highest dose often 75.3 µM), inactives show at the highest dose activity, negative = inhibition, hits mostly inhibitors; 220,000 compounds, 7.3% hits;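 also: potency is read from the fitted curve at half-maximal effect; plate controls were no enzyme wells and a reference inhibitor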
PNC inhibitor: inhibitors of perinucleolar compartment assembly. PC3M PTB-GFP, PNC prevalence imaging, 16 h; hits give low values. activity change (PNC), negative = inhibition, % at 10 µM. 140,000 compounds, 3.1% hits;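 active = readout at or below -70, meaning at least 70% loss of cells showing the perinucleolar compartment, a nuclear body marking cancer cells; inconclusive = readout between -30 and a set limit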;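 also: plate controls were DMSO wells for no effect and camptothecin positive control wells for full effect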
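Read-out is percentage of cells bearing a perinucleolar compartment, from automated 20x imaging of fixed, Hoechst-stained PC3M PTB-GFP cells. Cells were seeded 4 h, then exposed 16 h to compound (23 nl of library stock) in duplicate plates.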
HPGD inh: inhibitors of human 15-hydroxyprostaglandin dehydrogenase (HPGD); purified HPGD, NADH fluorescence kinetic, PGE2 substrate; 150,000 compounds, 4.3% hits; Potency, µM, for the others: at the top dose activity change, negative = inhibition, usual class: inhibitors; AID 894; also: potency is read from the fitted curve at half-maximal effect
Target sequence (P15428 whole entry, looked up): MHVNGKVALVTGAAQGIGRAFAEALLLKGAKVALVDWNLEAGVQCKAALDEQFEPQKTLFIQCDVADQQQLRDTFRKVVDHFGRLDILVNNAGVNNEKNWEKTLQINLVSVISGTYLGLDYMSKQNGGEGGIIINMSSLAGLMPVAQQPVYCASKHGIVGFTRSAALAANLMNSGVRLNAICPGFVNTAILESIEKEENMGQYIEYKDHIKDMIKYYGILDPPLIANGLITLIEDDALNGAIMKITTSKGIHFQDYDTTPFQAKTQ
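20 nM HPGD preincubated 15 min at room temperature with compound in 50 mM Tris-HCl pH 8, 0.01% Tween 20. Started with 1 mM NAD+ and 30 uM prostaglandin E2; NADH fluorescence (360/450 nm) read 5 times over 30-s intervals, last minus first.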
Numbers without * were called inactive; ? = inconclusive; · = no result shown; ! = a repeat was not active; [ ] = another dose, or the depositor's remark. Unless noted, calls follow the shape of the dose curve; as a rule, active = well fitted inhibition curve with a large enough effect (not every such curve was filed as active); inconclusive = small, poorly fitted or top-dose-only effect, or another doubt; inactive = no such curve, though single readings can be large or run the other way. Unless noted, % is scaled to controls: 0 for no effect and ±100 for the full control effect.

SMILES | ALDH1A1 block | PNC inhibitor | HPGD inh
O=Cc1c(C(=O)O)n(Cc2ccc(Cl)cc2)c2ccccc12 | 13µM* | -15 | -17%
CCOC(=O)c1c(C)n(Cc2ccco2)c2ccc(O)cc12 | 4µM* | 17 | 22µM*
COc1cc(C2c3cc4c(cc3C(OC(C)=O)[C@H]3COC(=O)C23)OCO4)cc(OC)c1OC (some centres not stated) | -6% | · | -4%
CCOC(=O)c1ncn2c1[C@H]1CCCN1C(=O)c1cc(OC)ccc1-2 | -5% | · | -14%
O=[N+]([O-])c1cc2c(cc1CNCCc1ccc3c(c1)OCO3)OCO2 | 28µM* | -5 | -3%
CCOc1c(Cl)cc(CNc2ccc(S(N)(=O)=O)cc2)cc1OC | -3% | -27 | 25µM*
CC(C)C[C@H]1C(=O)N2CCCC2[C@]2(O)O[C@](NC(=O)[C@@H]3C=C4c5cccc6[nH]c(Br)c(c56)C[C@H]4N(C)C3)(C(C)C)C(=O)N12 (some centres not stated) | 1% | · | -27%
C[N+](C)(C)CC#CCN1CCCC1=O | 0% | · | -20%
CC1(C)Cc2c(sc3c2C(=O)NC(c2cccnc2)N3)CO1 (configuration not stated) | ? | -101* | ?
CCCCOC(C)=O | ? | · | -10%
CCCCCc1cc(O)cc(O)c1 | 7% | · | -4%
CC(C)(O)[C@@H]1[C@H]2OC(=O)[C@@H]1[C@]1(O)C[C@H]3O[C@]34C(=O)O[C@H]2[C@@]14C (tested in a mixture with another compound) | 9% | · | -8%
Cc1ccc(NC(=O)OC(C)CNC(=O)Oc2cccc(C)c2)cc1 (configuration not stated) | 20µM* | · | ·
Cc1c(N=Cc2c(O)n(Cc3ccco3)c(=O)[nH]c2=O)c(=O)n(-c2ccccc2)n1C | ? | -82* | -19%
COc1ccc2c(c1)[C@@]13CCCCC1[C@@H](C2)N(C)CC3 (some centres not stated) | -2% | · | -2%
CCN(CCCl)Cc1ccccc1Br | -5% | · | 5%
O=c1[nH]c(=O)n(CCc2ccccc2)c(O)c1C=NCCCn1ccnc1 | 8% | -2 | -13%
O=[N+]([O-])O[C@H]1CO[C@H]2[C@H]1OC[C@@H]2O[N+](=O)[O-] | ? | · | -5%
Cc1ccc(-n2nc(C)c(C3C(C#N)=C(N)Oc4c3c(=O)oc3ccccc43)c2Cl)cc1 (configuration not stated) | -6% | 8 | -16%
O=c1[nH]c(=O)n(Cc2ccco2)c(O)c1C=NCCN1CCOCC1 | -14% | 15 | -12%
OC(c1ccc(Cl)cc1)(c1ccc(Cl)cc1)C(Cl)(Cl)Cl | -5% | · | -6%
C[C@]12CC[C@H]3[C@@H](C[C@H](F)C4=CC(=O)CC[C@@]43C)[C@@H]1CC[C@@H]2O | 5% | · | ·
CC(=O)CCc1ccccc1 | 25µM* | · | -11%
CC(=O)O.CC(=O)O.[Cd] | 13µM* | · | -11%
C=CC(=O)OCC | 8% | · | -4%
SMILES | ALDH1A1 block | PNC inhibitor | HPGD inh
O=C(O)[C@@H]1CSC(c2cccnc2)N1 (some centres not stated) | -9% | · | -4%
Cc1cc(OC(=O)N2CCCCC2)c(C(C)C)cc1[N+](C)(C)C | -5% | · | -11%
O=c1c(C=Nc2cccnc2Cl)c(O)n(CCCCl)c(=O)n1C1CCCCC1 | ? | 20 | -6%
COC[C@H]1OC(=O)c2coc3c2[C@@]1(C)C1=C(C3=O)C2CCC(=O)[C@@]2(C)C[C@H]1OC(C)=O (some centres not stated) | 28µM*! | · | 35µM*!
Cc1cc(/C=C2\C(=O)NC(=O)N(c3ccc(Cl)cc3)C2=O)c(C)n1C | -7% | · | ·
O=Cc1ccco1 | 17% | · | -3%
CN(C)CCCc1cccnc1 | 2%[13.5 µM] | · | -7%
NCC(CS(=O)(=O)O)c1ccc(Cl)cc1 (configuration not stated) | 3% | · | ·
CCCCCOc1ccc(C)cc1CN(CCCl)CCCl | 20µM* | · | ·
c1ccc2sc(C3(N4CCCCC4)CCCCC3)cc2c1 | 3% | · | 9%
